The campaign covered roughly 360,000 compounds. About 2,000 (0.56%) were called active.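 Rule for the calls: active = activation above the average of all compounds screened plus 3 SD, cutoff fixed separately per campaign (cut at about 7.5% in these data); inactive = the rest.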 The sample as a whole holds a higher share of actives than the screen did.

The test in a line: GAA850 frataxin promoter reporter upregulation – cell-based, luciferase luminescence, HEK293 lucGAA850, primary screen (AID 540364).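 Note: 0% = DMSO wells and 100% = 10 µM SAHA wells.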 As to conditions: HEK293 lucGAA850 FXN promoter luciferase reporter, 24 h; at 6 µM; active compounds read high; percent of 10 µM SAHA response.
`Cc1cc(=O)oc2c3c(cc(OCC(=O)NCC(O)c4ccccc4)c12)OC(C)(C)CC3` (stereo not given): the activation was 1.51% (inactive).

On to `COc1ccc(Cl)cc1NC(=O)CN(C)C(=O)c1cc2ccccc2cc1OC`, for which the activation is 0.89% (inactive).

On to `CCOC(=O)c1ccc(-c2ccc3ncnc(N(C)Cc4sccc4C)c3c2)o1`, for which the activation was 4.4% (inactive).

For the compound `COCC(C)n1c(SCc2ccc(C(=O)OC)o2)nc2ccccc2c1=O` (stereo not given), the activation is 2.64% (inactive).

For the compound `CN(C(=O)c1ccccc1)c1nccnc1C#N`, the activation was 1.95% (inactive).

For `Cc1cc(C(=O)N/N=C\C(Br)=C\c2ccccc2)c(C)o1`, the activation is 11.4% (active).

Regarding `O=C1CS(=O)CN1c1ccc(Oc2ccccc2)cc1` (stereo not given), the activation was 0.15% (inactive).

As for `CCOC(=O)c1cc2cc(C)ccc2[nH]1`, the activation was 7.85% (active).

With `COc1cc(Cn2c3ccc(NC(=O)CC(C)c4ccccc4)cc3c(=O)n2C)ccc1F` (stereo not given), the activation is -0.13% (inactive).

On to `Cc1onc(-c2c(F)cccc2Cl)c1C(=O)OCC(=O)N1C(C)CCCC1C` (stereo not given), for which the activation is 0.34% (inactive).

For `Cc1ccc(S(=O)(=O)N(CCc2ccccc2)c2ccc3c(c2)C2CC3CCN2C(=O)OCc2ccccc2)cc1` (stereo not given), the activation is 0.17% (inactive).

For `COc1cc(C#Cc2ccc3cc(CCCO)oc(=O)c3c2)cc(OC)c1`, the activation was 7.61% (active).

Take `Oc1cccc2cc(-c3ccncc3)cnc12`: the activation was 2.66% (inactive).

As to `CCCCNC(=O)N(O)C1N(/N=C/c2ccc(N(C)C)cc2)C(=S)SC1(C)C` (stereo not given), the activation was 1.55% (inactive).

For `CCOC(=O)C1=C(CC)Nc2ccccc2N=C1NC(=O)c1cccc(S(=O)(=O)N2CCCC2)c1`, the activation was -2.08% (inactive).

Consider `O=C(NCc1ccco1)c1ccc(Cn2c(=O)c3sccc3n(Cc3ccc(F)cc3)c2=O)cc1`, for which the activation was 15.4% (active).

On to `Cc1ccc(Sc2cc(C(=O)c3ccccc3C(=O)O)ccc2[N+](=O)[O-])cc1`, for which the activation is 0.3% (inactive).

Turning to `COC(=O)c1ccc(NC(=O)CSc2nc(N)c(NC(=O)c3ccc(Br)o3)c(=O)[nH]2)cc1`, the activation is 1.31% (inactive).

As for `N#CCSc1nc2ccc(N3CCOCC3)cc2c(=O)n1CCc1ccccc1`, the activation is -2.84% (inactive).

`CCOC(=O)c1cc2c(=O)n3ccccc3nc2n(CC(C)C)c1=NC(=O)c1c(-c2c(F)cccc2Cl)noc1C`: the activation was 8.16% (active).

Consider `CCOc1cc(S(=O)(=O)NCc2ccc3c(c2)OCO3)ccc1F`, for which the activation was 1.09% (inactive).

Take `O=C(N/N=C\c1cc2c(cc1Cl)OCO2)c1ccc(Br)s1`: the activation is 1.53% (inactive).

Turning to `Cc1cc(C)n2nc(SCC(N)=O)nc2n1`, the activation was 0.08% (inactive).

Take `CCOCCCNC(=O)C(NC(=O)CNC(=O)c1ccccc1)c1ccc(C)cc1` (stereo not given): the activation was 1.83% (inactive).

Take `COc1ccc(CNC(=O)c2c(C)cc(=O)oc2C)cc1OC`: the activation was -0.25% (inactive).

With `O=C1N=C(N2CCCC2)S/C1=C\c1cccc(Br)c1`, the activation was 8.18% (active).

For the compound `COc1ccccc1C1=CC(=O)CCC1`, the activation was -2.28% (inactive).

As to `O=C(NC(CC(=O)N1CCN(c2ccccc2)CC1)c1ccccc1)c1ccccc1Cl` (stereo not given), the activation is -0.04% (inactive).

Consider `CCOc1cc(/C=C2\SC(N3CCCCC3)=NC2=O)ccc1O`, for which the activation was 1.52% (inactive).

As to `Cc1oc2c(F)c(F)c(F)c(F)c2c1S(=O)(=O)Nc1cccc(C(F)(F)F)c1`, the activation was -1.14% (inactive).

Regarding `Cc1cc(C(=O)NCCc2ccc(Cl)cc2)c(C)o1`, the activation was 3.56% (inactive).

Regarding `O=C(NCc1ccccc1)C(c1cccnc1)N(C(=O)c1csnn1)c1ccc(F)cc1` (stereo not given), the activation was -0.33% (inactive).

Consider `COC(=O)c1ccc(NC(=O)C23CC4CC(C2)CC(n2cnc(Cl)n2)(C4)C3)cc1`, for which the activation was 2.12% (inactive).

As for `CCOC(=O)[C@@H]1[C@H]2COc3ccc(Br)cc3[C@H]2N2C(=O)N(c3ccc(C)cc3)C(=O)[C@@]12C`, the activation is 0.65% (inactive).

In the case of `COc1ccc(CN2CCCC(C(=O)c3ccc(Cl)cc3)C2)cc1Cn1cncn1` (stereo not given), the activation was 1.04% (inactive).

Consider `C[C@H](CO)N1C[C@H](C)[C@@H](CN(C)S(=O)(=O)c2ccc(Oc3ccccc3)cc2)OCc2cn(nn2)CCCC1=O`, for which the activation was -2.73% (inactive).

As to `CC(OC(=O)CCC(=O)c1ccccc1)C(=O)Nc1ccc(F)cc1` (stereo not given), the activation is 0.37% (inactive).

As to `Cc1nc(-c2ccc(F)cc2)c(CC(=O)Nc2cccc(S(=O)(=O)N3CCOCC3)c2)s1`, the activation was -0.93% (inactive).

For `Cc1ccc(OCC(=O)Nc2ccc(-c3nnc(-c4ccco4)o3)cc2)cc1`, the activation is 9.76% (active).

Turning to `CCCOP(=O)(c1ccc(N(C)C)cc1)C(O)c1cc(OC)c(OC)c(OC)c1` (stereo not given), the activation was 0.98% (inactive).

With `COc1cc(OC)cc(C(=O)NCCCn2ccnc2)c1`, the activation was 1.13% (inactive).

In the case of `COC(=O)c1ccc(CSc2nc3ccccc3c(=O)n2-c2cccc(OC)c2)o1`, the activation is 10.1% (active).

`C[C@H](CO)N1C[C@H](C)[C@@H](CN(C)C(=O)c2cccc(F)c2)Oc2cc(-c3cncnc3)ccc2S1(=O)=O`: the activation was 0.78% (inactive).

Take `CC(C)Oc1ccc(C(CC(=O)N2CCOCC2)C(C)C)cc1` (stereo not given): the activation was 2.86% (inactive).

Take `O=C(CN1C(=O)NC2(CCCC2)C1=O)NCC1CCCO1` (stereo not given): the activation was 0.59% (inactive).

Turning to `CC(C)CN(C(=O)CSc1nncn1C)C1CCS(=O)(=O)C1` (stereo not given), the activation is 0.57% (inactive).

In the case of `CC(=O)Nc1cc(-c2ccccc2N(C)C)cn2c(-c3ccc(F)c(Cl)c3)cnc12`, the activation is 1.24% (inactive).

Consider `Cc1ccc(NC(=O)COc2ccc(/C=C3/NC(=O)NC3=O)cc2)cc1`, for which the activation was -1.99% (inactive).

Take `O=C(NCCc1ccc(F)cc1)c1ccc2nccnc2c1`: the activation was 3.24% (inactive).

Turning to `N#CCSc1nc2ccccc2c(=O)n1-c1ccccc1`, the activation is 9.45% (active).

On to `Clc1ccc(-c2nnc(-c3ccccc3)nc2N2CCSCC2)cc1`, for which the activation was -1.26% (inactive).

`COc1ccc(-c2nnc(SCC(=O)c3cccs3)o2)c(OC)c1`: the activation is 7.8% (active).

For the compound `CCCN(CCC)CCNC(=O)c1cc2c(C)nc3ccccc3c2o1`, the activation was -0.61% (inactive).

`S=C(NCCCc1cnc[nH]1)NCCCN(Cc1ccc(Cl)c(Cl)c1)c1ccc(Br)cn1`: the activation was -0.12% (inactive).

As for `CC(C)[C@H](NC(=O)c1ccc(F)cc1)C(=O)OCC(=O)NC(=O)c1cccn1C`, the activation is 0.53% (inactive).

As for `CN(C(=O)c1cc2c(=O)n3ccccc3nc2s1)C1CCCCC1`, the activation is 8.38% (active).

With `COc1ccc2cc(CCl)c(Cl)nc2c1`, the activation is 2.75% (inactive).

With `CCN(CC)CCN1C(=O)C2C(C(=O)Nc3ccc(Br)cc3)C3C=CC2(O3)C1C(=O)NC1CCCCC1` (stereo not given), the activation is -1.41% (inactive).

Consider `CC[C@]1(C(=O)OC)[C@H]2C(=O)N(Cc3ccccc3)C(=O)[C@H]2[C@H]2CN=C(SCc3ccc(Cl)cc3)N21`, for which the activation is 17.8% (active).

Take `CCOc1cc(CNCc2ccccn2)ccc1OCC(=O)NC(C)(C)C`: the activation is -1.18% (inactive).

For the origin of these results see PubChem BioAssay AID540364 (The Scripps Research Institute Molecular Screening Center, 2011).
